From PubChem BioAssay
TGFb SMAD3 inh = qHTS for Inhibitors of TGF-b; HepG2 CAGA-GFP TGF-b/SMAD3 reporter, GFP fluorescence, 18 h; TGF-beta stimulated, 500 pg/mL final; Potency, µM (series often up to 46.1 µM), for inactives: at the top dose activity, negative = inhibition, most hits filed as inhibitors; hit rate 1.2% among 410,000; AID 588855, 2011; also: potency is read from the fitted curve at half-maximal effect; % is scaled to controls: 0 for no effect and ±100 for the full control effect; nearly all actives have a fitted effect of over 65% in size
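HEPG2 CAGA-GFP cells (1000/well, DMEM with 1% FBS) were pre-incubated 2 h at 37 degrees C, given compound by pin tool, then stimulated with TGF-beta at 500 pg/mL final for 18 h before per-cell GFP fluorescence imaging.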
DRD3 antagonist = qHTS of D3 Dopamine Receptor Antagonist: qHTS; max response, negative = inhibition, %; AID 652054, 2013; D(3) dopamine receptor (Homo sapiens), P35462; hit rate 2.5% among 360,000; D3R cells, DiscoveRx beta-arrestin luminescence, antagonist mode; active compounds read low; in the data active = max response below about -50%; inconclusive = no clear call, values can overlap the other calls; also: % is scaled to controls: 0 for no effect and ±100 for the full control effect
Target sequence (P35462 whole entry, looked up): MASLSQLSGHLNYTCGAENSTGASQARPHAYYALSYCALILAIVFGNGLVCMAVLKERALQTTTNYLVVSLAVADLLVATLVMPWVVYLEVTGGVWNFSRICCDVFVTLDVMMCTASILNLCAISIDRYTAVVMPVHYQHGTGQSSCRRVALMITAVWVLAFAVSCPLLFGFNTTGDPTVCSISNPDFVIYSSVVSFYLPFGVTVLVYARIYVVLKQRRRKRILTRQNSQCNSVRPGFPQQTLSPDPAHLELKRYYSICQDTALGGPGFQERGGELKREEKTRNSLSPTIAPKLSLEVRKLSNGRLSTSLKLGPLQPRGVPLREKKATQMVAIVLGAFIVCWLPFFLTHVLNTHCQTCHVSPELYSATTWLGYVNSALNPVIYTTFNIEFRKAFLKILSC
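Cells expressing the human receptor were seeded at 1500 cells/well, incubated overnight at 37 degrees C in 5% CO2, then exposed to library compounds with dopamine controls for 90 minutes at 37 degrees C before luminescent detection.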
HepG2 tox = qHTS for Inhibitors of TGF-b: Cytotox Counterscreen; HepG2 CAGA-GFP viability, ATP luminescence, 18 h; Potency, µM (series often up to 46.1 µM), for inactives: at the top dose activity change, negative = cytotoxicity, hits mostly cytotoxic; hit rate 0.76% among 410,000; AID 588856, 2011; also: potency is read from the fitted curve at half-maximal effect
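CellTiter-Glo luminescence gave cytotoxicity after 18 hours at 37 degrees C. The cells were HepG2 CAGA-GFP in 1% FBS DMEM, stimulated with 500 pg/mL TGF-beta after compound addition. %Activity was normalised to no-cell wells (complete cell-killing) and DMSO (no toxicity), and curves were fitted and classified.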
ATXN2 expr inh = Primary qHTS for Inhibitors of ATXN expression; HEK-293 ATXN2-luciferase reporter, luminescence, 24 h; Potency, µM (highest dose often 57 µM), without a hit: at the highest dose activity change, negative = inhibition, actives largely listed as inhibitors; hit rate 0.72% among 360,000; AID 1745845, 2022; also: potency is read from the fitted curve at half-maximal effect; % is scaled to controls: 0 for no effect and ±100 for the full control effect; nearly all actives have a fitted effect of over 55% in size
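qHTS (up to 57 uM final) was run with 24 h compound exposure of reporter cells at 37 °C. Each well was multiplexed: SteadyGlo luminescence measured ATXN2-luciferase expression after a fluorogenic Gly-Phe-AFC viability readout (25 uM final).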
S2 tox = Viability Counterscreen for Primary qHTS for Inhibitors of ATXN expression. AID 651635, 2014. Potency, µM (top dose mostly 56.7 µM), usual class: cytotoxic. hit rate 0.49% among 400,000. S2 cells (HEK-293 line with an ATXN2-luciferase reporter) viability, CellTiter-Fluor protease fluorescence, 24 h; also: potency is read from the fitted curve at half-maximal effect; nearly all actives have a fitted effect of over 40% in size
D3 ag = qHTS of D3 Dopamine Receptor Agonist: qHTS; AID 652048, 2013; D3R DiscoveRx beta-arrestin cells, luminescence, 90 min; hit rate 0.58% among 410,000; max activation, %; D(3) dopamine receptor (Homo sapiens), P35462; in the data active = max activation above about 30%; also: 0% is about no effect
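Cells at 1500/well, incubated overnight, then treated with pinned compounds (dopamine as control) for 90 min at 37 degrees C. DiscoveRx reagent added for 30 - 60 minutes at room temperature; luminescence read.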
Numbers without * were called inactive; i = inactive; ? = inconclusive; nt = no result shown; [ ] = another dose, or the depositor's remark. In the library only some 4.7% were active in any assay of this set; here they are far more common. Unless noted, calls follow the shape of the dose curve; as a rule, active = well fitted curve in the direction sought with a large enough effect; inconclusive = small, poorly fitted or top-dose-only effect, or another doubt; inactive = no such curve, though single readings can be large; an effect the other way counts as inactive or inconclusive.

SMILES	TGFb SMAD3 inh	DRD3 antagonist	HepG2 tox	ATXN2 expr inh	S2 tox	D3 ag
COc1cc(NC(=O)C(NC(=O)C2CCC(C)CC2)C(C)C)cc(OC)c1OC (centres undefined)	30.4%	nt	-5.9%	10.2%	i	7.1
Cn1c(=O)oc2cc(S(=O)(=O)Nc3ccc(F)cc3)ccc21	8.0%	6.0	3.98µM*	-3.8%	i	9.8
O=C(Nc1nc2cc3c(cc2s1)OCCO3)C1=COCCO1	-13.1%	-19.3	8.91µM*	?	i	-5.7
C=CCc1cc(Cl)ccc1OCCNCCOC	1.2%	-55.5*	-8.4%	-19.5%[11.3 µM]	i	-11.6
NCCC(=O)[N-][C@@H](Cc1cnc[nH]1)C(=O)O.[Zn]	nt	nt	nt	nt	i	10.5
Cc1c(C(=O)N2CC3CCC2C3)sc2ncnc(NCc3ccco3)c12 (centres undefined)	nt	nt	nt	nt	i	nt
CC(C)Cn1c(SCc2nc3ccccc3c(=O)[nH]2)nc2ccccc2c1=O	3.9%	14.1	-2.3%	-0.8%	i	45.9*
O=C(C1=C[C@@H](c2csc3ccccc23)C[C@@H](OCc2ccc(CO)cc2)O1)N1CCN(Cc2ccccc2)CC1	?	-52.6*	-18.7%	?	?	-7.3
O=C(NCCc1nc2ccccc2n1CCOc1cccc2ccccc12)C1CCCCC1	-4.9%	nt	5.4%	nt	nt	nt
CC(=O)Nc1ccc(/C=C/c2ccnc3ccccc23)cc1[N+](=O)[O-]	13.2%	nt	-18.8%	nt	nt	nt
COc1ccc(C(NC(=O)C2CCN(Cc3ccc(Oc4ccccc4)cc3)CC2)c2ccccn2)cc1 (centres undefined)	?	-55.4*	-28.0%	?	?	-26.1
Cc1ccc(C(c2cc(Cl)c3cccnc3c2O)N2CCN(C)CC2)cc1 (centres undefined)	?	-117.7*	-2.8%	?	i	-31.4
CC(C)Cc1ccc(C(C)CC2=CCC(CN(C)C)C2=O)cc1 (centres undefined)	?	?	7.94µM*	?	nt	-5.3
Cc1cccc2sc(N(Cc3cccnc3)C(=O)C3CCCCC3)nc12	10µM*	nt	-40.9%	nt	nt	-20.2
COc1cc(N2C(=O)C=CC2=O)ccc1N1C(=O)C=CC1=O	?	-67.9*	-103.2%	?	nt	-29.7
C=CCn1c(SCC(=O)N(C)C2CCS(=O)(=O)C2)nnc1-c1ccncc1 (centres undefined)	-1.2%	-54.1*	14.2%	2.8%	i	-1.8
CC(=O)Nc1nc2c(ccc3ccccc32)s1	?	-15.9	-52.5%	32.6%	i	-1.4
C#C[C@@]1(O)CC[C@@H]2[C@@H]3CCC4=CC(=O)CC[C@@H]4[C@H]3CC[C@]21C	nt	nt	nt	nt	i	nt
O=C(NCCN1CCC(n2c(=O)[nH]c3ccccc32)CC1)c1cccc(Cl)c1	nt	-98.2*	nt	-19.4%	i	-12.4
COc1cc(=O)n2c(c1C(=O)N(C)Cc1nonc1C)CCN(Cc1cccc3ccccc13)CC2	nt	nt	nt	nt	i	nt
NCC1CCN(c2nc3ccccc3c3c2CCCC3)CC1	?	-2.6	12.6µM*	?	28.2µM*	-4.6
Cc1cc(C)c2nccc(C)c2c1	-13.0%	nt	-3.2%	nt	nt	nt
COc1ccccc1NC(=O)C1CCC(CNS(=O)(=O)c2ccc3c(c2)CC(C)N3C(C)=O)CC1 (centres undefined)	?	nt	-35.6%	nt	nt	14.3
COc1cccc(CNC(=O)c2c(OC)cc(=O)n3c2CCN(C(=O)c2ccccc2Cl)CC3)c1	nt	nt	nt	nt	i	nt
COc1cc(CCNC2=CC(=O)c3ncccc3C2=O)ccc1O	?	1.9	2.51µM*	23.8µM*	nt	0.5
SMILES	TGFb SMAD3 inh	DRD3 antagonist	HepG2 tox	ATXN2 expr inh	S2 tox	D3 ag
CCOCCn1ccc2c(OCC(=O)Nc3cccc(F)c3)cccc2c1=O	?	nt	-7.1%	-3.9%	?	7.7
Cc1ncc(CN2CCC(n3nccc3NC(=O)c3ccccc3)CC2)s1	4.8%	9.8	16.5%	6.4%	?	1.0
CC(=O)N(O)c1ccc(/C=C2\C=Cc3ccccc32)cc1	0.8%	nt	-31.0%	nt	nt	nt
COc1cc(OC)c(/C=C/c2nc3ccccc3o2)c(OC)c1	-7.9%	nt	-37.4%	nt	nt	nt
CCCCOc1ccccc1N1CCN(CCCN2C(=O)C3CCCN3C2=O)CC1 (centres undefined)	-21.0%	-87.2*	-27.5%	2.2%	i	-17.5
O=C(NCc1cc(Cl)cc(Cl)c1)c1ccc2sc([C@@H]3O[C@H](CO)[C@H](O)[C@H](O)[C@H]3O)nc2c1	18.9%	0.4	2.5%	13.5%	i	-3.3
Cc1ccc(CSc2c(C)cnc3c2c(=O)n(C)c(=O)n3C)cc1	-0.2%	nt	12.0%	-6.2%	i	7.1
CCN1C(=O)c2ccccc2Sc2ccc(NC(=O)Nc3cc(C)cc(C)c3)cc21	6.31µM*	nt	-29.7%	nt	nt	11.5
COCCOC(=O)c1c(C)oc2ccc(OCC=C(C)C)cc12	2.2%	38.5	1.6%	8.4%	i	11.1
O=C(Cn1cc(S(=O)(=O)N2CCN(c3ccccc3F)CC2)c2ccccc2c1=O)Nc1cccc(C(F)(F)F)c1	?	nt	-30.0%	-10.5%	?	0.6
Cc1ccc(-c2c(C(=O)N3CCN(c4cccc(C)c4C)CC3)oc(=O)c3ccccc23)cc1	-17.9%	nt	-10.3%	-2.5%	i	-5.9
COCCNC(=S)NC1CC2CCC(C1)N2Cc1ccccc1 (centres undefined)	3.1%	?	0.9%	-2.3%[11.3 µM]	i	-12.3
COc1cccc(NC(=O)Cn2c(CCC(=O)O)ccc2-c2ccc(C)cc2)c1	?	14.9	15.8µM*	nt	i	1.7
Clc1ncnc2scc(-c3ccc(Br)cc3)c12	4.5%	-54.1*	-2.4%	?	i	-12.1
O=S(=O)(c1ccc(Cl)cc1)N1CCN(c2nc(-c3cccc(Br)c3)nc3ccccc23)CC1	-3.4%	nt	8.5%	nt	nt	nt
N#Cc1cc(Oc2cccc3cccnc23)c(-n2nnc3ccccc32)cc1C#N	6.31µM*	?	-93.6%	?	i	-47.1
CN(C)CCCNC(=O)/C(=C/c1ccc(-c2ccc([N+](=O)[O-])cc2)o1)NC(=O)c1ccccc1	-24.4%	-11.0	-15.1%	-36.2%	i	-3.6
O=C(Nc1ccccc1O)c1cc(S(=O)(=O)N2CCCC2)ccc1Cl	?	nt	-29.5%	-11.1%	i	6.5
COc1ccc(OC)c(CNC(=O)C2CCCCN2S(=O)(=O)c2ccc(F)cc2)c1 (centres undefined)	7.94µM*	nt	-15.8%	-0.9%	i	-13.2
C=CCNCCCOc1ccc(Cl)cc1C(C)(C)C	?	12.9	-65.7%	-24.1%	i	-18.0
